In PubChem BioAssay (NCI):
About 83,000 compounds went through this panel and 20% of them were active in at least one assay; those are over-represented in the sample as a whole.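 Interpretation: 100, growth as untreated; towards 0, rising growth inhibition; 0, no net growth; 0 to -100, cell death. Compounds scoring below 10 were considered active.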 Activity calls are given as the source filed them.

Tests used:
Assay in all cases: NCI-60 one-dose screen, 48 h (100 = growth as untreated, 0 = no growth, -100 = all killed)
Settings in all cases: 10 µM unless noted
HCT-15 colon = test system: HCT-15 colon
HT29 colon = test system: HT29 colon
SNB-75 CNS = test system: SNB-75 CNS
SNB-19 CNS = test system: SNB-19 CNS
U251 CNS = test system: U251 CNS
PC-3 prostate = test system: PC-3 prostate
SK-MEL-5 melanoma = test system: SK-MEL-5 melanoma
UACC-62 melanoma = test system: UACC-62 melanoma
LOX IMVI melanoma = test system: LOX IMVI melanoma
SK-MEL-28 melanoma = test system: SK-MEL-28 melanoma

Measured: growth

CCN(CC)Cc1cc(Nc2c3ccc(Cl)cc3nc3ccc(OC)cc23)ccc1O
active: SK-MEL-28 melanoma -5.73%
inactive: HCT-15 colon 34.1% | HT29 colon 11.8% | SNB-75 CNS 103% | SNB-19 CNS 57.2% | U251 CNS 57% | PC-3 prostate 78% | SK-MEL-5 melanoma 85.5% | UACC-62 melanoma 103% | LOX IMVI melanoma 24.9%

O=C1/C(=C/c2ccc(F)cc2)Sc2c(Br)cccc21
inactive: HCT-15 colon 75.8% | HT29 colon 100% | SNB-75 CNS 87.7% | SNB-19 CNS 95.6% | U251 CNS 70.4% | PC-3 prostate 70.4% | SK-MEL-5 melanoma 88.1% | UACC-62 melanoma 55.7% | LOX IMVI melanoma 82% | SK-MEL-28 melanoma 110%

COc1ccc(C(Cc2ccccc2)NCCN2CCOCC2)cc1 (stereo not given)
inactive: HCT-15 colon 99.8% | HT29 colon 87.7% | SNB-75 CNS 97.4% | SNB-19 CNS 106% | U251 CNS 108% | PC-3 prostate 93.8% | SK-MEL-5 melanoma 108% | UACC-62 melanoma 100% | LOX IMVI melanoma 91.4% | SK-MEL-28 melanoma 103%

Cc1ccc2sc3c(NCCCN)nc4ccccc4c3c(=O)c2c1
active: HCT-15 colon -12.2% | HT29 colon -47.4% | U251 CNS 6.32% | LOX IMVI melanoma -97.7%
inactive: SNB-75 CNS 78.1% | SNB-19 CNS 74.6% | PC-3 prostate 65.4% | SK-MEL-5 melanoma 90.6% | UACC-62 melanoma 94.1% | SK-MEL-28 melanoma 95.3%

O=C(CCOCCNC(=O)COc1ccc2c(c1)OCC(c1ccc(F)cc1)C2=O)NCCCC(O)(P(=O)(O)O)P(=O)(O)O (stereo not given)
inactive: HCT-15 colon 98.9% | HT29 colon 104% | SNB-75 CNS 89.6% | SNB-19 CNS 99.6% | U251 CNS 107% | PC-3 prostate 102% | SK-MEL-5 melanoma 101% | UACC-62 melanoma 105% | LOX IMVI melanoma 97.8% | SK-MEL-28 melanoma 108%

Cc1nn(-c2ccccc2)c(-n2ccnc2)c1/C=N/Nc1nc(-c2ccc(Cl)c(Cl)c2)cs1
active: SNB-75 CNS -2.39%
inactive: HCT-15 colon 23.8% | HT29 colon 17.1% | SNB-19 CNS 46% | U251 CNS 53.1% | PC-3 prostate 28.8% | SK-MEL-5 melanoma 26.5% | UACC-62 melanoma 71.4% | LOX IMVI melanoma 20.1% | SK-MEL-28 melanoma 58.1%

COc1ccc(-c2nc3sc(-c4ccc(Cl)cc4)cn3n2)cc1
active: SNB-75 CNS -1.66% | SNB-19 CNS -1.95% | U251 CNS -67.9%
inactive: HCT-15 colon 72% | HT29 colon 17.3% | PC-3 prostate 58.1% | SK-MEL-5 melanoma 72.6% | UACC-62 melanoma 68.6% | LOX IMVI melanoma 54.2% | SK-MEL-28 melanoma 100%

Cc1[nH]c(C(=O)Nc2ccc(C(=O)N3CCNCC3)cc2OC(C)C)c(Cl)c1Cl
inactive: HCT-15 colon 49.7% | SNB-75 CNS 77.5% | SNB-19 CNS 77.5% | U251 CNS 35.8% | PC-3 prostate 71.5% | SK-MEL-5 melanoma 93.4% | UACC-62 melanoma 102% | SK-MEL-28 melanoma 105%
active: HT29 colon 9.76% | LOX IMVI melanoma -16%

Cc1cccc2c3c(sc12)C(c1ccc(Cl)cc1)C(C#N)=C(/N=C/c1ccc(Cl)cc1)O3 (stereo not given)
inactive: SNB-19 CNS 23.7% | U251 CNS 24.4% | PC-3 prostate 11% | SK-MEL-5 melanoma 26.4% | UACC-62 melanoma 13.1% | LOX IMVI melanoma 20.9% | SK-MEL-28 melanoma 58.1%
active: HCT-15 colon 8.99% | HT29 colon 6.06% | SNB-75 CNS -3.88%

CCOc1ccc2nc(SCc3nc4n(n3)S(=O)(=O)c3ccccc3N4C)sc2c1
inactive: HCT-15 colon 26.9% | HT29 colon 62.3% | SNB-19 CNS 30.6% | U251 CNS 16.3% | PC-3 prostate 19.5% | UACC-62 melanoma 25.9% | LOX IMVI melanoma 19.8% | SK-MEL-28 melanoma 45.7%
active: SNB-75 CNS -15% | SK-MEL-5 melanoma -23.9%

CCc1ccc2nc(NC(=O)Cc3csc(NC(=O)c4ccco4)n3)sc2c1
inactive: HCT-15 colon 95.5% | HT29 colon 86.5% | SNB-75 CNS 47.1% | SNB-19 CNS 64.4% | U251 CNS 67.3% | PC-3 prostate 66.1% | SK-MEL-5 melanoma 81.6% | UACC-62 melanoma 65.9% | LOX IMVI melanoma 85.7% | SK-MEL-28 melanoma 90.9%

CCOC(=O)NCCc1ccccc1
inactive: HCT-15 colon 118% | HT29 colon 102% | SNB-75 CNS 78.7% | SNB-19 CNS 103% | U251 CNS 108% | PC-3 prostate 101% | SK-MEL-5 melanoma 111% | UACC-62 melanoma 88.8% | LOX IMVI melanoma 93.9% | SK-MEL-28 melanoma 118%

CC(=O)N1N=C(c2ccc(Nc3nc(Nc4ccc(F)cc4)nc(Nc4ccc(Cl)cc4)n3)cc2)CC1c1ccc(Cl)cc1 (stereo not given)
inactive: HCT-15 colon 93.4% | HT29 colon 106% | SNB-75 CNS 70.1% | SNB-19 CNS 83.5% | U251 CNS 94.7% | PC-3 prostate 68.8% | SK-MEL-5 melanoma 105% | UACC-62 melanoma 99% | LOX IMVI melanoma 89.8% | SK-MEL-28 melanoma 121%

C#C[C@]1(O)CC[C@H]2[C@@H]3CC=C4c5sc(Nc6ccccc6)nc5CC[C@]4(C)[C@H]3CC[C@@]21C
active: HCT-15 colon -28.1% | HT29 colon 6.31% | SNB-75 CNS -22.2% | LOX IMVI melanoma -6.23% | SK-MEL-28 melanoma -19.9%
inactive: SNB-19 CNS 49.4% | U251 CNS 13.8% | PC-3 prostate 10.4% | SK-MEL-5 melanoma 14.2% | UACC-62 melanoma 19.6%

COc1ccc(C2NC(=O)C(C#N)c3c2sc2c(F)cccc32)c(OC)c1 (stereo not given)
inactive: HCT-15 colon 36.3% | HT29 colon 66.1% | SNB-19 CNS 44.2% | U251 CNS 39.3% | PC-3 prostate 56.8% | SK-MEL-5 melanoma 81.8% | UACC-62 melanoma 42.3% | LOX IMVI melanoma 39.7% | SK-MEL-28 melanoma 55.1%
active: SNB-75 CNS -5.26%

CCCCn1c(-c2ccc(-c3nc(-c4ccc(Cl)cc4)no3)cc2)nc(-c2ccccc2)c1-c1ccccc1
inactive: HCT-15 colon 77.2% | HT29 colon 90.2% | SNB-75 CNS 80.5% | SNB-19 CNS 83.5% | U251 CNS 87% | PC-3 prostate 70.4% | SK-MEL-5 melanoma 97.9% | UACC-62 melanoma 71.5% | LOX IMVI melanoma 31.3% | SK-MEL-28 melanoma 90.8%

NCCOc1ncccc1/C=C1\c2ccccc2-c2ccc(C(F)F)cc21
inactive: HCT-15 colon 28.8% | HT29 colon 48.9% | SNB-75 CNS 53.2% | SNB-19 CNS 40.4% | U251 CNS 35.9% | PC-3 prostate 50.9% | SK-MEL-5 melanoma 58.2% | UACC-62 melanoma 68.2% | LOX IMVI melanoma 12.3% | SK-MEL-28 melanoma 82%

COc1ccc(-c2nc3sc(-c4ccccc4)cn3n2)cc1
inactive: HCT-15 colon 30.4% | HT29 colon 29.6% | SNB-75 CNS 65.2% | SNB-19 CNS 65.9% | U251 CNS 78.8% | PC-3 prostate 66.5% | SK-MEL-5 melanoma 34.4% | UACC-62 melanoma 57.2% | LOX IMVI melanoma 54.4% | SK-MEL-28 melanoma 67.6%

COc1cc(/C=C2\C(=O)Nc3ccc(Br)cc32)cc(OC)c1OC
inactive: HCT-15 colon 38.6% | HT29 colon 24.4% | SNB-75 CNS 36.5% | SNB-19 CNS 81% | U251 CNS 51% | PC-3 prostate 60.4% | SK-MEL-5 melanoma 56.9% | UACC-62 melanoma 51.6% | LOX IMVI melanoma 57.2% | SK-MEL-28 melanoma 80.2%

NS(=O)(=O)c1ccc(-n2nc(-c3ccc(Cl)cc3)c3ccccc3c2=O)cc1
inactive: HCT-15 colon 94.5% | HT29 colon 97.1% | SNB-75 CNS 79.2% | SNB-19 CNS 85.6% | U251 CNS 103% | PC-3 prostate 75.3% | SK-MEL-5 melanoma 90.3% | UACC-62 melanoma 89.2% | LOX IMVI melanoma 83.6% | SK-MEL-28 melanoma 117%

Cc1nc2nc(SCC(=O)O)[nH]c2c(=O)[nH]1
inactive: HCT-15 colon 103% | HT29 colon 96.8% | SNB-75 CNS 110% | SNB-19 CNS 92.5% | U251 CNS 96.8% | PC-3 prostate 96.6% | SK-MEL-5 melanoma 100% | UACC-62 melanoma 96.4% | LOX IMVI melanoma 95.3% | SK-MEL-28 melanoma 106%

Cc1ccccc1C(=O)NN
inactive: HCT-15 colon 106% | HT29 colon 98.9% | SNB-75 CNS 91.1% | SNB-19 CNS 105% | U251 CNS 104% | PC-3 prostate 92.8% | SK-MEL-5 melanoma 119% | UACC-62 melanoma 101% | LOX IMVI melanoma 109% | SK-MEL-28 melanoma 115%

COc1ccc(-c2ncnc3c2ncn3CC#CCCl)cc1
inactive: HCT-15 colon 49.6% | HT29 colon 93.9% | SNB-75 CNS 93.5% | SNB-19 CNS 72.5% | U251 CNS 29.4% | PC-3 prostate 57.1% | SK-MEL-5 melanoma 62.5% | UACC-62 melanoma 51.2% | SK-MEL-28 melanoma 86.7%
active: LOX IMVI melanoma -31.7%

COc1ccc(N2C(=O)C(Oc3ccccc3)C2c2ccc(C)cc2)cc1 (stereo not given)
inactive: HCT-15 colon 91.2% | HT29 colon 97.8% | SNB-75 CNS 97.7% | SNB-19 CNS 101% | U251 CNS 90.1% | PC-3 prostate 97.6% | SK-MEL-5 melanoma 104% | UACC-62 melanoma 102% | LOX IMVI melanoma 98.1% | SK-MEL-28 melanoma 99.5%

Fc1cc(-c2nnc3n2NC(=Nc2ccc(Cl)cc2)CS3)c(Cl)cc1Cl
inactive: HCT-15 colon 97.3% | HT29 colon 93.8% | SNB-75 CNS 71.7% | SNB-19 CNS 93.6% | U251 CNS 94.9% | PC-3 prostate 111% | SK-MEL-5 melanoma 88.9% | UACC-62 melanoma 81.4% | LOX IMVI melanoma 86.5% | SK-MEL-28 melanoma 99%

NC(=O)C1(Nc2ccc(Br)cc2)CCCC1
inactive: HCT-15 colon 107% | HT29 colon 102% | SNB-75 CNS 93.2% | SNB-19 CNS 105% | U251 CNS 97.5% | PC-3 prostate 94.3% | SK-MEL-5 melanoma 103% | UACC-62 melanoma 96.4% | LOX IMVI melanoma 103% | SK-MEL-28 melanoma 106%

O=c1c2cccc(Cl)c2sc2c(NCCCNCCO)nc3ccccc3c12
active: HCT-15 colon -24.3% | HT29 colon -51.7% | LOX IMVI melanoma -93.1%
inactive: SNB-75 CNS 51.9% | SNB-19 CNS 45.7% | U251 CNS 10.8% | PC-3 prostate 41.8% | SK-MEL-5 melanoma 81.8% | UACC-62 melanoma 66.2% | SK-MEL-28 melanoma 72.1%
